Reference: PubChem BioAssay AID624491 (Broad Institute, 2012)
Hit rate of the full screen: of about 1,800 compounds, about 1,400 (78%) were called active. Inconclusive results (about 2%) are left out.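 Rule for the calls: active = fitted curve crossing a set activation limit at or below the highest valid dose tested; inconclusive = flat fit at 30 to 70% activation, or poor fit; inactive = the rest, including signal decreases.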 So high a share suggests a set chosen from earlier hits. A selection follows. Potency and affinity values are given separately.

experiment: blockers of NLG process in reporter cells – D54 ERlucT cells, luminescence, cherry-picks, dose response (AID 624491); settings: D54 ERlucT glycosylation luciferase reporter, 24 h, 100% = twice neutral-control luminescence; series mostly up to 19.5 µM;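 note: signal gain reflects blocked N-linked glycosylation of a luciferase reporter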

Activation (NLG inhibition), inactive:
COc1ccc(C2=Nn3c(nnc3-c3ccc(OC)cc3)SC2)cc1
COc1ccc(C2=Nn3c(nnc3-c3ccco3)SC2)cc1
COc1ccc(OC)c(-c2nnc3n2N=C(c2ccc(OC)c(OC4CCCC4)c2)CS3)c1
COc1ccc2nc(-c3ccco3)c(-c3ccco3)nc2c1
O=S1(=O)C=CC(Nc2cccc(Cl)c2)C1 (stereo unspecified)
O=C(CSc1nc2nc(-c3cccs3)cc(C(F)(F)F)c2c(=O)[nH]1)C(F)(F)F
Cc1ccc(C)n1-c1ccc(C(=O)/C=C/N(C)C)cc1
Cc1ccc(-c2cc(NC(=O)CCl)n(-c3ccccc3)n2)cc1
CCOc1ccccc1NC(=O)Cn1nnc(C(=O)NCc2ccc3c(c2)OCO3)c1N
COc1cc(Cl)c(C)cc1NC(=O)CN1CCN(C(=O)C2CC2)CC1
COc1ccc(NC(=O)C2Cc3c(-c4cccc(C(C)=O)c4)ccnc3O2)cc1 (stereo unspecified)
CCNC(=O)COc1ccc(/C=C2\COc3ccccc3C2=O)cc1OC
CN(Cc1ccc(Cl)s1)C(=O)CCl
CCN(CC(=O)NCc1ccc(F)cc1)C(=O)/C=C/c1ccc(OC)c(S(=O)(=O)NC(C)C)c1
CN1C(=O)c2cccc3c(S(=O)(=O)Nc4ccccc4F)ccc1c23
CCN(CC)CCCNC(=O)c1cc2c(=O)n(CC)c3ccccc3c2s1
COc1cc(C2=NOC(C(=O)NCc3cccs3)C2)cc(OC)c1OC (stereo unspecified)
CCOC(=O)Nc1c2ccccc2nc2ccccc12
O=C(O)c1ccc(CN2C(=O)c3cccc4c([N+](=O)[O-])ccc(c34)C2=O)cc1
Cc1noc(C)c1COc1ccc(C(=O)NNC(=O)c2ccccc2)cc1
CC[C@@]1(c2ccccc2OC)ON(c2ccccc2C(F)(F)F)C1=O
COc1ccccc1C1=NOC(COc2ccc3c(C)cc(=O)oc3c2)C1 (stereo unspecified)
COc1cccc(C(=O)Nc2ncc3c(n2)CC(c2ccc(OC)cc2OC)CC3=O)c1 (stereo unspecified)
Cc1nc2c3cc(F)ccc3n(CCN3CCCCC3)c2s1
NNC(=O)c1ccc2nc(-c3ccc(Br)cc3)cn2c1
Cc1ccc(-c2cc(C(=O)N/N=C/c3c[nH]c4ccccc34)[nH]n2)cc1
COc1ccc(CCn2c(=N)c(C(=O)NC3CCCC3)cc3c(=O)n4ccccc4nc32)cc1OC
COc1cc2cc(C(c3nnnn3C(C)(C)C)N3CCc4ccccc4C3)c(=O)[nH]c2cc1OC (stereo unspecified)
Cc1cccc(N2CCN(C(=O)c3ccc(Cl)c(S(=O)(=O)NCc4ccco4)c3)CC2)c1C
C=CCN(CC=C)C(=O)CN1C(=O)NC(C)(c2ccc3cc(OC)ccc3c2)C1=O (stereo unspecified)
NC(=O)/C=C\C(=O)Nc1cccc(C(F)(F)F)c1
O=S(=O)(Nc1cccc2cccnc12)c1ccc(S(=O)(=O)N2CCCC2)cc1
CCN(CC)C(=O)CSc1nc2c(sc(=S)n2-c2ccccc2)c(=O)n1Cc1ccco1
Cc1cc(NC(=O)CSc2nc(C3CC3)nc3sc(C)c(C)c23)no1
COc1ccc(N(CC(=O)Nc2cc(Cl)ccc2OC)S(=O)(=O)c2c(C)noc2C)cc1
Cc1cc(Br)ccc1NC(=O)CCCOc1cc(=O)n(C)c2ccccc12
N#Cc1c(NC(=O)c2cnccn2)sc2c1CCCC2
O=c1cc(N=Nc2ccc(Cl)cc2)[nH]c(=O)[nH]1
CCCCCCCCn1c2c(c(=N)c3c1CCC3)CCCC2
O=C(N/N=C\c1ccc([N+](=O)[O-])o1)c1cncc(Br)c1
CCOC(=O)c1ccc(-c2ccc(/C=N/NC(=O)CN(c3cccc(C)c3)S(C)(=O)=O)o2)cc1
CC1c2cc3c(cc2CCN1C(=O)c1ccc(Br)cc1)OCCCO3 (stereo unspecified)
COc1cc2c(cc1OC)C(C)N(C(=O)Nc1ccccc1)CC2 (stereo unspecified)
Nc1nonc1-c1nc2ccccc2n1Cc1ccccc1
Nc1nonc1-c1nc2ccccc2n1CC(=O)N/N=C\c1ccc(-c2ccc(Cl)cc2)o1
CCOc1cccc2sc(Nc3nc4ccc(NC(C)=O)cc4s3)nc12
Oc1ccc(NCc2ccccc2OCc2ccccc2)cc1
CCc1cccc(CC)c1NC(=O)CN1C2CCCC1CC(NC(=O)Nc1cccc(OC)c1)C2 (stereo unspecified)
Cc1cc(NCCCN(C)C)n2c(nc3ccccc32)c1C#N
CC1Cc2ccccc2N1C(=O)CSc1nn2c(=O)c(C(C)(C)C)nnc2s1 (stereo unspecified)
COc1ccc(OC)c(N(CC(=O)Nc2cccnc2)S(=O)(=O)c2ccc(C)cc2)c1
COCC(=O)OC/C(O)=C(\C#N)c1nc2ccccc2[nH]1
CC(C)Oc1ccc(C(=O)Nc2ccc3c(c2)n(C)c(=O)n3C)cc1
O=C(Nc1ccc(N2CCCC2)c(Cl)c1)c1ccc([N+](=O)[O-])o1
O=C(NC1CCCC(C(F)(F)F)C1)c1ccc([N+](=O)[O-])o1 (stereo unspecified)
O=C(Nc1cccc2ccccc12)c1ccc([N+](=O)[O-])o1
O=C(Nc1nc2ccccc2s1)c1ccc([N+](=O)[O-])o1
CCn1cc([N+](=O)[O-])c(C(=O)Nc2nc(-c3ccc(C)c(C)c3)c(C)s2)n1
O=C(NC(=S)Nc1cccc(S(=O)(=O)NC2=NCCC2)c1)c1cc(-c2ccco2)nc2ccccc12
COc1ccc(/C=C2\COc3ccccc3C2=O)cc1OC
C[C@H](CO)N1C[C@H](C)[C@@H](CN(C)Cc2ccccc2)Oc2ccc(NC(=O)CCCCCC(=O)Nc3ccccc3N)cc2C1=O
COc1ccc(N(C(=O)CCl)C(C(=O)NC2CCCCC2)c2cccnc2)cc1 (stereo unspecified)
O=C(NC1CCCCC1)C(c1cccnc1)N(C(=O)CCl)c1cccc(Cl)c1 (stereo unspecified)
CC(=O)Cn1ncc(Br)c(Br)c1=O
CCN1/C(=C/c2sc(-c3ccccc3C)c[n+]2C)Sc2ccccc21
CCOC(=O)c1c(NC(=O)CCl)sc(C(=O)N(CC)CC)c1C
COc1ccc(C(=O)/C=C/Sc2nc3ccccc3o2)cc1
Cc1cccc(N(C)S(=O)(=O)c2ccc(-c3cc(C)no3)s2)c1
CCOc1ccc(N(C)S(=O)(=O)c2ccc(-c3cc(C)no3)s2)cc1
O=C1c2ccccc2-c2n[nH]c(=O)c3ccc(N4CCCCC4)c1c23
CCn1ncc(C2=NOC(C(=O)NCc3ccc(Cl)cc3)C2)c1C (stereo unspecified)
COc1cc(C2=NOC(C(=O)NCc3ccc(F)cc3)C2)cc(OC)c1OC (stereo unspecified)
O=C(NCc1ccc(OC(F)(F)F)cc1)C1CC(c2ccc(C(F)(F)F)cc2)=NO1 (stereo unspecified)
COc1cccc(S(=O)(=O)Nc2ccc3c(c2)[C@@H]2C[C@@H](CC(=O)NCc4ccc(Cl)cc4)O[C@@H](CO)[C@@H]2O3)c1
COc1cc(-c2cc(-c3ccc(O)cc3)nc(N)c2C#N)ccc1O
COc1ccccc1-c1cc(NC=O)c2ncc(-c3cccc(C(C)=O)c3)n2c1
COC(=O)c1cccc(NS(=O)(=O)c2ccc(OC)cc2)c1C
O=C(CC1Sc2ccccc2NC1=O)NNc1cccc(Cl)c1Cl (stereo unspecified)
Cc1c(O)cc2c(c1O)C(=O)CC(c1ccccc1)O2 (stereo unspecified)
CCc1nc(SCC(=O)c2ccc3c(c2)OCCO3)c2ccccc2n1
Cc1ccc(C(C)C)c(OCc2nnc(SCC(=O)Nc3ncc(C)s3)n2C)c1
COc1ccc(/C=C2\N=C(c3ccccc3Cl)NC2=O)cc1
CCc1ccc(OCC(=O)Nc2ccncc2)c(Br)c1
O=C(/C=C/c1cccnc1)c1ccc([N+](=O)[O-])cc1
NC1=NC(c2ccc(Cl)cc2)C(C(=O)c2ccccc2)N1 (stereo unspecified)
COc1ccc(S(=O)(=O)Nc2cccc3ccc(O)cc23)cc1
O=C(CCN1C(=O)/C(=C\c2ccccc2)SC1=S)N1CCCCC1
Cc1ccc(CNC(=O)Cc2ccc(-n3c(=O)[nH]c4ccsc4c3=O)cc2)cc1
CCOc1ccc(-n2c(C)cc(C(=O)CCl)c2C)cc1
COC(=O)c1c(NC(=O)CN2C(=O)NC3(CCC(C)CC3)C2=O)sc2c1CCC2 (stereo unspecified)
COC(=O)CNC(c1ccccc1Cl)c1cc(Br)ccc1NC(=O)CCN1CCOCC1 (stereo unspecified)
COc1ccc(CC(=O)Nc2ccc(-c3ccc4nnc(C)n4n3)cc2)cc1OC
N#CCC(CNc1ncc(C(F)(F)F)cc1Cl)OC(=O)c1ccc(Cl)cc1Cl (stereo unspecified)
Cc1cccn2c(=O)c3cc(C(=O)N4CCCCC4)sc3nc12
COc1ccc(-c2oc3cc(O)c(OC)c(O)c3c(=O)c2OC)cc1
Cc1cccc(N2C(=O)CC(N3CCN(C(=O)c4ccccc4)CC3)C2=O)c1 (stereo unspecified)
CC1=C(n2ccnc2)CCC1=O
O=C1CCCC2=C1C(c1ccc(Cl)cc1)n1c(s/c(=C\c3ccc4ccncc4c3)c1=O)=N2 (stereo unspecified)
Nc1c(N(CCC2=CCCCC2)C(=O)COc2ccc(F)cc2)c(=O)[nH]c(=O)n1Cc1ccccc1
O=c1cc(N2CCN(c3ccccc3Cl)CC2)[nH]c(=O)n1Cc1ccc(F)cc1
O=C(N/N=C/c1ccc2c(c1)OCO2)c1cccc2ccccc12
CC(C)(C)c1ccc(C(=O)NNC(=O)c2cccc(Br)c2)cc1
COc1cccc(/C=N/NC(=O)c2[nH]nc3c2CCc2ccccc2-3)c1
COc1ccc(NC(=O)c2cnc(SC)nc2)cc1
COc1ccc(/C=C/C(=O)c2ccc3c4c(cccc24)CC3)cc1OC
COc1ccc(/C=C/C(=O)c2c(O)cc(OC)cc2OC)cc1
